Values without a mark were called inactive. Activity calls are given as the source filed them.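 The calls were made as follows, unless noted: active = mean inhibition above 46.5%, the solvent-only control mean plus 3 SD; inactive = the rest.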
What was measured:
[1] = test system: transactivating tegument protein VP16 (Human herpesvirus 1); experiment: VP16 transactivation reporter inhibitors, counter-screen for SRC2 inhibitor project, cell-based, luminescence, single concentration (AID 652007; in the data active = inhibition above about 36%); details: cell-based VP16 transactivation luciferase reporter, at 8.9 µM, active compounds read high
[2] = target: Nuclear receptor coactivator 2 (Homo sapiens) (UniProt Q15596); experiment: SRC2 coactivator transcriptional activity inhibitors, confirmation, cell-based, luminescence, HEK293, triplicate (AID 652008); details: HEK293 GAL4-SRC2 luciferase reporter, at 8.9 µM, active compounds read high;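 also: 0% = DMSO-treated cells and 100% = Gossypol at 36 µM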
Sequence of Nuclear receptor coactivator 2 (Homo sapiens) (Q15596 whole entry, looked up, the tested form may be a part): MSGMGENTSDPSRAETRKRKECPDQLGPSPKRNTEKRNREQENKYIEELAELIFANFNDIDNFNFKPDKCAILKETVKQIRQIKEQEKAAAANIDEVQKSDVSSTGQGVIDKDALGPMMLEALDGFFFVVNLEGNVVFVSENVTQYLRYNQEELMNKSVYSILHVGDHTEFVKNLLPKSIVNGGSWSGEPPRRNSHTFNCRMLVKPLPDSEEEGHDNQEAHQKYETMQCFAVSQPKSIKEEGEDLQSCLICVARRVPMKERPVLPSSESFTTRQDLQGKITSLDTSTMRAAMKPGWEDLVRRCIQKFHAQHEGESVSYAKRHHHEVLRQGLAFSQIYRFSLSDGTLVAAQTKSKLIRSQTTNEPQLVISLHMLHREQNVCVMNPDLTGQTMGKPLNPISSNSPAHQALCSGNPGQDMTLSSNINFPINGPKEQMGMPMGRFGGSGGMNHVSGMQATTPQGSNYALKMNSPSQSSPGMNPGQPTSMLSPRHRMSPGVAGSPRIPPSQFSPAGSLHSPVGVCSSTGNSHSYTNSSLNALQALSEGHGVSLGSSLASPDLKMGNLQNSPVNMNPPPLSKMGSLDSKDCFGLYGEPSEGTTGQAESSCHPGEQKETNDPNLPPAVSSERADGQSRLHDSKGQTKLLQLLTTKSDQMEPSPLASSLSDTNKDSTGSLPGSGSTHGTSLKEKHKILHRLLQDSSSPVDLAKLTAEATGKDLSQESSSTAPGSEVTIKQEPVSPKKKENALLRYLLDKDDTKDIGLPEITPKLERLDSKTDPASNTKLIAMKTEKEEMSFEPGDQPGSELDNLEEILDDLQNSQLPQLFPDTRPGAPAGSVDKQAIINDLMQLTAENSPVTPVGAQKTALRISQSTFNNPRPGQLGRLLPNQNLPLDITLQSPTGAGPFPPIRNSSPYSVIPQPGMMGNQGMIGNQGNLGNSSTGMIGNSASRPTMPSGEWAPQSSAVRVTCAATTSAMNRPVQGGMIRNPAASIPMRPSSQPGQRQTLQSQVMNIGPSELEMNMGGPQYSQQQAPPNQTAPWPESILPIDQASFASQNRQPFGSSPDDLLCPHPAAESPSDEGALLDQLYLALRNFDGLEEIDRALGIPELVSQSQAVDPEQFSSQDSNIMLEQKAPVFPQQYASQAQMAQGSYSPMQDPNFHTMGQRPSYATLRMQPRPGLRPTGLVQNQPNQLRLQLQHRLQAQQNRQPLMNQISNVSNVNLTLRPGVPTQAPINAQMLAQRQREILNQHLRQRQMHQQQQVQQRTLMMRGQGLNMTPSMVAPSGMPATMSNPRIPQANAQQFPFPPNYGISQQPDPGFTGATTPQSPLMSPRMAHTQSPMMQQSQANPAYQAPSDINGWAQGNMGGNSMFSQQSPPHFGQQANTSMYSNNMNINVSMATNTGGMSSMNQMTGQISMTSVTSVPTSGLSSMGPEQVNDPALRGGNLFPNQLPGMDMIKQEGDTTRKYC

| Compound | inhibition [1] | inhibition [2] |
| --- | --- | --- |
| O=C(Nc1ncn[nH]1)c1ccc(Cl)c(S(=O)(=O)Nc2ccc(Cl)cc2)c1 | -5.84% | 5.69% |
| Cc1ccc2c(c1)COc1c3ccc(C(=O)O)cc3nn1-2 | -24.7% | -1.87% |
| CC(C)c1ccccc1NC(=O)COC(=O)CCN1C(=O)/C(=C\C=C\c2ccccc2)SC1=S | 45.2% (active) | 77.6% (active) |
| Cc1c(CCC(=O)O)c(=O)oc2cc3oc4c(c3cc12)CCCC4 | 49.3% (active) | 69.2% (active) |
| COc1cc(/C=C/C(=O)c2ccc3c(c2)OCCO3)cc(OC)c1OC | 5.55% | 29.2% |
| O=C1CCCC/C1=C/Nc1ccc2c(c1)OCO2 | -58.7% | -65.5% |
| Cc1ccc([C@@H]2CC=C(C(=O)O)[C@H](c3ccccc3)N2S(=O)(=O)c2ccccc2C)cc1 | 0.1% | -13% |
| CN(Cc1ccccc1)S(=O)(=O)c1ccc(Cl)c(C(=O)NCCCN2CCOCC2)c1 | -5.53% | 5.69% |
| CC(C)=CCc1c(O)ccc2c1OC(c1ccc(O)c(O)c1)CC2=O (stereo unspecified) | 10.7% | 56.9% (active) |
| C=C(C(=O)c1ccccc1)C(C)CC(=O)c1ccccc1 (stereo unspecified) | 11.5% | 26.8% |
| Cc1ccc(S(=O)(=O)Nc2ccccc2C(=O)N2CCCC2)cc1 | -24.9% | 0.98% |
| O=C(CCl)Nc1cccc(S(=O)(=O)NC2=NCCC2)c1 | 76.2% (active) | 38.1% |
| O=C1C=CC(=O)C(CNc2ccc(C(=O)OCc3ccccc3)cc2)=C1 | 38.2% (active) | 39.2% |
| COc1ccc(-c2nnc(SCC(=O)Oc3ccc(C)cc3)o2)cc1 | -10% | -4.18% |
| Cc1ccc(C2(CCNCc3ccco3)CCOC(C(C)C)C2)cc1 (stereo unspecified) | -11.6% | -20.8% |
| CC(=O)Nc1ccc(Nc2nc(C)c([N+](=O)[O-])c(N(C)c3ccccc3)n2)cc1 | 32.4% | 49.2% (active) |
| Cn1nnnc1Sc1ncnc2scc(-c3ccsc3)c12 | 18.3% | 45% |
| Cc1cc(C2=NNC(=NC3CC3)SC2)c(C)n1-c1ccccc1 | 83.2% (active) | 96.4% (active) |
| Cc1ccc(-c2c(C(=O)N/N=C/C3CCCCC3)nnn2-c2nonc2N)cc1 | -21.5% | -23% |
| CC(C)C[C@@H]1Cc2[nH][nH]c(=O)c2[C@H](C(C)C)O1 | -6.29% | -23.6% |
| CCOC(=O)C1(CC2CC2)CCN(Cc2cnc(-c3ccccc3C)nc2)CC1 | 3.57% | 3.04% |
| COc1ccc(NC(=O)CSc2nnnn2C2CCCCC2)c(OC)c1 | 1.44% | 14.6% |
| C[C@@H]1CNCCN1c1ccc(N2CCN(Cc3ccccc3)[C@@H](C)C2)c(C#N)c1 | 15.5% | 17.3% |
| Cc1cc(C)c2c3c(sc2n1)C(=O)N(c1ccccc1C)CC(=O)N3 | 4.42% | 5.22% |
| COc1cccc(C(NC(C)=O)c2nc(-c3cccc(C#N)c3)cs2)c1 (stereo unspecified) | -10.7% | -26.2% |

| Compound | inhibition [1] | inhibition [2] |
| --- | --- | --- |
| Cn1c(=O)c2c(ncn2CCOc2cccc(Br)c2)n(C)c1=O | 2.33% | 2.64% |
| O=C(O)CCSc1nnc(-c2ccc3c(c2)OCO3)o1 | 45.9% (active) | 60.7% (active) |
| COc1ccccc1NS(=O)(=O)c1ccc(C)c(C(=O)NC2CCN(Cc3ccccc3)CC2)c1 | 17.2% | 36.4% |
| CCNC(=O)NC(=O)C(C)OC(=O)CCCSc1nc2ccccc2s1 (stereo unspecified) | 14.4% | 22.5% |
| COc1ccccc1-c1cn[nH]c1-c1ccc(O)cc1O | 1.82% | 11.9% |
| Cc1nc(SCc2ccc(C(=O)O)cc2)nc2c1CCCC2 | 10.8% | 23.6% |
| CC(C)COc1ccc(C(=S)N2CCCC2)cc1 | -1.55% | 40.6% |
| CC(=O)n1cc(N(C(=O)CCl)c2ccccc2)c2ccccc21 | 51.8% (active) | 50.5% (active) |
| CC(=O)NN1C(=O)/C(=C\c2ccc(Br)o2)SC1=S | 14.8% | 19.2% |
| Oc1cc2ccccc2cc1-c1nnc2n1-c1ccccc1SC2 | 5.09% | 3.52% |
| Cc1csc2ncnc(N3CCN(C(=O)Nc4ccc(OC(F)(F)F)cc4)CC3)c12 | 1.45% | 26.6% |
| CCOc1ccc(-n2cc(C(=O)NCc3ccco3)c3cc(OC)c(OC)cc3c2=O)cc1 | 2.87% | -7.4% |
| O=C(O)C1(Nc2ccc(Br)cc2)CCCC1 | -19.4% | -11.7% |
| O=S(=O)(c1ccc2c(c1)OCCO2)N1CCN(c2ncnc3sccc23)CC1 | 6.15% | 36.6% |
| Cc1ccc(NCC(=O)Nc2cccc(F)c2)cc1S(=O)(=O)N1CCCCCC1 | 15.9% | 3.72% |
| O=C(O)COc1ccc(-c2nccc(-c3ccccn3)n2)cc1 | 20.4% | 79.1% (active) |
| CCN(CC(=O)Nc1cc(Cl)ccc1C)C(=O)C1CCN(c2ncnc3sc(C)c(C)c23)CC1 | 8.26% | 20.7% |
| NCCCCCc1nnc(SCc2ccccc2Cl)o1 | 48.5% (active) | 53.5% (active) |
| COc1cccc(N2CCN(c3ncnc4c3[nH]c3ccccc34)CC2C)c1 (stereo unspecified) | 63.8% (active) | 12.8% |
| CC(=O)Nc1cccc(-c2cc(NC(C)=O)c3ncc(-c4ccc(F)cc4)n3c2)c1 | 12% | 2.54% |
| Cc1ccc(C(=O)/C=C/Nc2ccccn2)cc1 | 31.1% | 77% (active) |
| COc1ccc(Cl)cc1C(=O)Nc1nc2ccccc2[nH]1 | -42.5% | 10.7% |
| Cc1ccc(NC(=O)C2CCN(C(=O)c3ccccc3C)CC2)nc1 | -5.97% | -11.5% |
| COCCN(C(=O)CCC(=O)Nc1nccs1)C(C(=O)NC(C)(C)C)c1ccc(C)cc1 (stereo unspecified) | 11.2% | 5.44% |
| COC(=O)c1cc(=O)n(-c2ccccc2)c(=Nc2ccccc2)s1 | 8.44% | 24.4% |

| Compound | inhibition [1] | inhibition [2] |
| --- | --- | --- |
| Cc1ccc(C(=O)NC(=S)Nc2ccc(-c3cc4ccccc4oc3=O)cc2)c(C)c1 | -3.58% | 19.5% |
| COc1cc(Nc2nc(-c3ccccc3)c3cc(C)ccc3n2)cc(OC)c1OC | 6.86% | 10.7% |
| Cc1ccc(NC(=O)c2ccc(NC(=O)C3CCCCC3C(=O)O)cc2)cc1 (stereo unspecified) | -56% | -17.6% |
| c1cc(-c2nnc3n2N=C(c2ccc4c(c2)OCO4)CS3)ccn1 | -3.48% | 42.4% |
| CCCc1cc(=O)n2nc(N3CCC(C(=O)N4CCN(c5cccc(OC)c5)CC4)CC3)sc2n1 | -1.33% | 17.2% |
| CC(=O)c1ccc(OC2(C)CCN(Cc3ccc(OC(F)(F)F)cc3)C2)cc1 (stereo unspecified) | -12.4% | -13.5% |
| CC1CCc2nc(N)c(C#N)c(-c3cccn3C)c2C1 (stereo unspecified) | 15.5% | 15.7% |
| O=C(COc1ccc([N+](=O)[O-])cc1)Nc1ccc(C(=O)NCc2cccnc2)cc1 | -13.3% | 27.8% |
| Cc1ccc(NC(=O)C2CCN(S(=O)(=O)c3c(C)noc3/C=C/c3ccco3)CC2)nc1 | 11.6% | 22.4% |
| Cc1cc(C)nc(NC(=O)c2c(F)c(F)c(F)c(C(=O)Nc3cc(C)cc(C)n3)c2F)c1 | 19.3% | 48.3% (active) |
| Cn1nnnc1Sc1ncnc2scc(-c3ccc(C#N)cc3)c12 | 12.5% | 30.8% |
| CC(C)COc1ccc(C/C(N)=N/n2cnnc2)cc1 | 22.1% | 40.3% |
| COc1cc(OC)cc(C(=O)NCC2CCN(C(=O)C(=O)c3cccs3)CC2)c1 | 18.9% | 18% |
| CCOc1ccc(CN(C)C(=O)CCl)cc1 | 30.9% | 35.6% |
| O=[N+]([O-])c1cccc2cnccc12 | -10.2% | 3.57% |
| Cc1ccc(-n2nc3ccc(N)cc3n2)c(C)c1 | -39.4% | 21.3% |
| Cc1cc(C)n(CCC(=O)N/N=C/c2c(O)ccc3ccccc23)n1 | 5.98% | 17.2% |
| Cc1nnc(NC(=O)c2nc(S(=O)(=O)Cc3ccccc3)ncc2Cl)s1 | 1.66% | 22.4% |
| O=C(c1ccccc1Nc1ccc(SC(F)F)cc1)N1CCCCCC1 | 2.12% | 4.87% |
| CN(C(=O)CCc1nnc(-c2ccc(-c3ccccc3)cc2)o1)C1CCOCC1 | -6.16% | 26.7% |
| COc1ccc(OC)c(NC(=O)COC(=O)CCCN=C2NS(=O)(=O)c3ccccc32)c1 | -0.67% | -10.3% |
| Cn1nnnc1Sc1ncnc2scc(-c3ccc(C(F)(F)F)cc3)c12 | 35.2% | 44.4% |
| CCc1cccc(C)c1NC(=O)CSc1nnc(CCCOc2ccc(Cl)cc2Cl)n1C | -13.2% | -8.02% |

— PubChem BioAssay
